Screening data deposited in PubChem BioAssay by National Center for Advancing Translational Sciences (NCATS).
Rows were chosen to be rich in hits. Some 19% of all compounds tested hit in one or more screens of this group.
IL-1B inflam inh: blocks inflammasome-driven IL-1 beta release; hit rate 4.7% among 360,000; activity change, % at 57.5 µM; THP-1 LPS/ATP IL-1B secretion, AlphaLISA, 16 h; hits give low values; in the data active means activity change below about -50%; inconclusive means mostly about -30% to -49%
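Secreted IL-1B measured by AlphaLISA bead assay after 16 h compound exposure of THP-1 cells; compounds (final up to 57.5 uM) added 1 h before LPS (250 ng/mL) and ATP (1.25 mM) stimulation; lower signal means less secretion.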
HT1080 IDH1KD tx: kills HT-1080 cells with IDH1 knockdown; HT-1080 IDH1 knockdown viability, ATP luminescence, 48 h; hit rate 2% among 360,000; AID 686971; Potency, µM (highest dose often 46.1 µM), hits mostly cytotoxic
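CellTiter-Glo luminescence after 48 h compound exposure at 37 degrees C of IDH1-knockdown HT-1080 cells in 5% FBS RPMI. %Activity scaled between DMSO wells and cell-free media wells, with curves fitted and assigned curve classes.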
HT1080NT lethal: kills 2HG-producing HT-1080-NT fibrosarcoma cells | HT-1080-NT fibrosarcoma viability, CellTiter-Glo ATP luminescence, 48 h | Potency, µM (doses to about 46.1 µM), most hits filed as cytotoxic | hit rate 1.6% among 360,000;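 further: NT is the 2HG producing partner of a matched IDH1 knockdown line; nearly all actives have a fitted effect of over 55% in size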
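750 cells/well, RPMI + 5% FBS; 2 h settle, compound pin-transfer, 48 h at 37 degrees C. CellTiter-Glo 10 min RT, luminescence. Normalized to DMSO and media-only wells.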
TDP1 cell CPT: DT40-hTDP1 cell growth loss with CPT | chicken DT40 Tdp1-/-;hTDP1 cells + 20 nM CPT, ATP luminescence, 48 h | Potency, µM (highest dose often 46.2 µM), actives largely listed as inhibitors | hit rate 12% among 420,000 | AID 686979; further: nearly all actives have a fitted effect of over 55% in size
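Cell growth measured by CellTiter-Glo luminescence after a minimum 48 h, 37 C compound exposure with 20 nM CPT in Tdp1-knockout DT40 cells stably expressing hTDP1, seeded 400/well; qHTS titration format.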
TDP1 cell noCPT: qHTS for Inhibitors of human tyrosyl-DNA phosphodiesterase 1 (TDP1): qHTS in cells in absence of CPT; hit rate 15% among 420,000; DT40 Tdp1-/- hTDP1 cells, no CPT, ATP luminescence, 48 h; Potency, µM (titrated, usually from 46.2 µM), hits mostly inhibitors; AID 686978, 2013; further: nearly all actives have a fitted effect of over 55% in size
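Seeded 400 DT40-hTDP1 cells/well (vehicle DMSO, no 20 nM CPT); pinned compounds; ≥48 hr at 37 °C; CellTiter-Glo luminescence as viability measure.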
Of the large screens only hits and unclear results are named; the others gave an inactive call; ! = not confirmed by another sample. Unless noted, the call rests on the fitted dose curve; in most records, active means well fitted curve in the direction sought with a large enough effect; inconclusive means small, poorly fitted or top-dose-only effect, or another doubt; inactive means no such curve, though single readings can be large; an effect the other way counts as inactive or inconclusive.

CCc1cc(C(=O)N2CCCC(C(=O)c3ccc(Oc4ccccc4)cc3)C2)n(C)n1 (stereo unspecified)	IL-1B inflam inh -60.7, HT1080 IDH1KD tx inconclusive, TDP1 cell CPT 10.3µM, TDP1 cell noCPT 14.6µM
Cc1ccc(-n2c(CNc3ccc(F)cc3)nnc2SCC(=O)NCc2ccco2)cc1	TDP1 cell CPT 16.4µM, TDP1 cell noCPT inconclusive
O=C(Nc1ccccc1)Nc1ccccc1C(=O)NCCCN1CCOCC1	none
CCOC(=O)N1CCC(NC(=O)c2ccc3c(c2)N(C)CCS3)CC1	TDP1 cell CPT inconclusive, TDP1 cell noCPT inconclusive
Cc1ccc(OCCSc2ncccn2)c(C)c1	none
COc1ccccc1Cc1c(-c2cccc(Br)c2)nc2c(C)cc(Br)cn12	HT1080 IDH1KD tx inconclusive, HT1080NT lethal inconclusive, TDP1 cell CPT 16µM, TDP1 cell noCPT 23µM
CCCNC(=O)Cn1nc([N+](=O)[O-])c([N+](=O)[O-])c1C	none
CN1CCN(c2ccc([N+](=O)[O-])cc2C(=O)c2ccc(Br)cc2)CC1	HT1080 IDH1KD tx 15µM, HT1080NT lethal 13µM, TDP1 cell CPT 2.3µM, TDP1 cell noCPT 5.2µM
CCOc1ccc(CCNC(=O)C2Cc3ccccc3N2C(=O)CC)cc1 (stereo unspecified)	none (no result: IL-1B inflam inh, HT1080 IDH1KD tx, HT1080NT lethal)
O=C(Nc1cccc(Cl)c1)c1csc([C@H]2C[C@H](O)[C@@H](CO)O2)n1	TDP1 cell CPT 18µM, TDP1 cell noCPT inconclusive
ON=C1c2ccccc2-c2ccc(O)cc21	IL-1B inflam inh inconclusive, HT1080 IDH1KD tx inconclusive, HT1080NT lethal inconclusive, TDP1 cell CPT inconclusive
O=C(/C(=C/O)N=Nc1ccccc1)c1ccc(Cl)cc1	IL-1B inflam inh -102, HT1080 IDH1KD tx 18µM, HT1080NT lethal 16µM, TDP1 cell CPT inconclusive, TDP1 cell noCPT inconclusive
COCCOC(=O)c1c(C)oc2ccc(NS(=O)(=O)c3ccccc3)cc12	none
COc1ccc(C(=O)c2c(-c3ccc(OC)cc3)oc3ccccc23)cc1	TDP1 cell CPT inconclusive, TDP1 cell noCPT inconclusive
COc1ccc(-c2ccc3c(N)c(C(=O)c4ccc(OC)c(OC)c4)sc3n2)cc1	TDP1 cell CPT 9.2µM!, TDP1 cell noCPT 9.2µM
FC(F)(F)c1ccc(CN2CCCCCC2)cc1	none
COc1cc(C2NC(=O)NC(O)(C(F)(F)F)C2C(C)=O)cc(OC)c1OC (stereo unspecified)	none
CCC1CN(CCNC(=O)c2cccc(N3CCCC3=O)c2)Cc2cc(OC)ccc2O1 (stereo unspecified)	none (no result: IL-1B inflam inh, HT1080 IDH1KD tx, HT1080NT lethal)
CSc1sc(C(=O)O)c(C)c1C(C)=O	TDP1 cell noCPT inconclusive
CCC1CCCCN1C(=O)c1ccc(OC2CCN(C(=O)C3CC3)CC2)cc1 (stereo unspecified)	TDP1 cell CPT inconclusive, TDP1 cell noCPT inconclusive
COc1ccc(-n2cc(-c3ccc4c(c3)OCO4)n(CC(=O)Nc3cccc(C)c3)c2=O)cc1	TDP1 cell CPT 23µM, TDP1 cell noCPT inconclusive (no result: IL-1B inflam inh, HT1080 IDH1KD tx, HT1080NT lethal)
Cc1cc(=O)oc2cc(OCC3CC(c4ccccc4)=NO3)ccc12 (stereo unspecified)	HT1080 IDH1KD tx inconclusive, HT1080NT lethal 11.2µM, TDP1 cell CPT 16.4µM, TDP1 cell noCPT 18.4µM
COc1ccc(CCC(=O)NCc2ccc3c(c2)CCN3C(=O)c2ccc(C)cc2)cc1	TDP1 cell CPT inconclusive, TDP1 cell noCPT 21µM (no result: IL-1B inflam inh, HT1080 IDH1KD tx, HT1080NT lethal)
CC(=O)Nc1cccc(-c2ccnc3c2CC(C(=O)NCC2CCOCC2)O3)c1 (stereo unspecified)	HT1080 IDH1KD tx inconclusive, HT1080NT lethal inconclusive, TDP1 cell CPT 2.59µM, TDP1 cell noCPT 2.31µM
Cc1cc(/C=C2/C(=N)N3C(c4ccccc4)=CSC3=NC2=O)c(C)n1-c1ccc(Cl)cc1	none
c1ccc2c(c1)C1=NCCN1c1ccccc1-2	IL-1B inflam inh -105.4, HT1080 IDH1KD tx 16.4µM, HT1080NT lethal inconclusive, TDP1 cell CPT 2.91µM, TDP1 cell noCPT 2.31µM
CC(O)[C@H]1CN=C(N)N1CCCCC1CCCCC1 (stereo partly specified)	IL-1B inflam inh inconclusive, TDP1 cell CPT 9.2µM, TDP1 cell noCPT 8.2µM
O=C(Nc1ccccc1-c1ccccc1)c1ccc(=O)[nH]n1	HT1080 IDH1KD tx inconclusive, HT1080NT lethal inconclusive
CC(C)(C)CNC(=O)C1(C)CCN1C(=O)Cc1ccc(C(C)(C)C)cc1 (stereo unspecified)	TDP1 cell CPT inconclusive, TDP1 cell noCPT inconclusive
C=CCn1c(SC(C)C#N)nc2sc(CC)cc2c1=O (stereo unspecified)	none
CCOC(=O)C1CCN(C(=O)c2ccc(OCC(=O)Nc3ccc(OCC)cc3)c(OC)c2)CC1	TDP1 cell CPT 21µM, TDP1 cell noCPT 16µM
CN(C)c1ccc(-c2nc3ccccc3c(=O)[nH]2)cc1	TDP1 cell CPT inconclusive, TDP1 cell noCPT inconclusive
Cc1ccc(-c2nnc(SCC(=O)N(C)C)nc2-c2ccc(C)cc2)cc1	TDP1 cell CPT inconclusive, TDP1 cell noCPT 23µM
O=C(NCc1ccco1)C1CCN(C(=O)c2ccc(Cl)cc2)CC1	none
Cc1ccc(C(=O)Nc2nnc(-c3ccco3)o2)cc1	TDP1 cell CPT 23µM, TDP1 cell noCPT 23µM
O=C1/C(=C\c2ccccc2)CCC/C1=C/c1ccccc1	HT1080 IDH1KD tx inconclusive, HT1080NT lethal inconclusive, TDP1 cell CPT 21µM, TDP1 cell noCPT 18µM
CCc1c(C)nc2ncnn2c1N1CCCC(C(=O)Nc2cc(F)ccc2C)C1 (stereo unspecified)	TDP1 cell CPT 16µM, TDP1 cell noCPT 21µM
Cc1ccc(S(=O)(=O)N(Cc2cccc(F)c2)C(=O)N2CCN(C)CC2)cc1	none
COc1ccc(NC(=O)Cn2nnc(C(=O)NCc3ccccc3Cl)c2N)cc1Cl	none (no result: IL-1B inflam inh, HT1080 IDH1KD tx, HT1080NT lethal)
Clc1ccc(SCNc2ccccc2Cl)cc1	IL-1B inflam inh inconclusive, TDP1 cell CPT 9.2µM, TDP1 cell noCPT inconclusive
CCn1c(C)nc2cc(C(=O)NNC(=S)NC(=O)c3ccccc3)ccc21	TDP1 cell CPT inconclusive, TDP1 cell noCPT 23.1µM
CCOc1ccc(C2C(C(=O)OC)=C(C)NC3=C2C(=O)c2ccccc23)cc1OC (stereo unspecified)	TDP1 cell CPT 18.4µM, TDP1 cell noCPT 20.6µM (no result: IL-1B inflam inh, HT1080 IDH1KD tx, HT1080NT lethal)
C=CCSc1nnc(-c2sc(-c3ccccc3)nc2C)n1C	TDP1 cell CPT inconclusive
Brc1cccc(-c2n[nH]c(-c3ccccc3)n2)c1	IL-1B inflam inh inconclusive, TDP1 cell CPT inconclusive, TDP1 cell noCPT 23µM
Cc1ccc([N+](=O)[O-])c(OCCN2CCC(Cc3ccccc3)CC2)c1	IL-1B inflam inh -99, HT1080 IDH1KD tx 16µM, HT1080NT lethal 21µM, TDP1 cell CPT inconclusive, TDP1 cell noCPT inconclusive
